# Data as given in the supplement of paper PMC7411054.
# Where a name gives a salt, the structure may show the parent alone.
# System: HepG2-TUBA1B-RELA
# Assay: phenotypically active (imaging signature differs from DMSO and reproducible) at any of 0.3-9 uM (binary (1 = active, 0 = inactive)); higher = active
# Conditions: treatment time: 24 h
# Procedure, shortened: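 Live-cell features were measured per well and normalised to solvent control wells after fifteen gene-edited A549, HepG2 and WPMY1 reporter lines had been treated for 24 h at 0.3, 1, 3 or 9 µM in four wells each. A condition was deviating when ≥3 of 4 wells sat beyond the 95th percentile of control Euclidean distances. It was reproducible when the median replicate Pearson correlation exceeded the 95th percentile of non-replicates. Phenotypic activity demanded both.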
row,SMILES,phenotypically active
1,C[C@H]1[C@H](C)CC[C@]2(C(=O)O)CC[C@]3(C)C(=CC[C@@H]4[C@@]5(C)CC[C@H](O)C(C)(C)[C@@H]5CC[C@]43C)[C@H]12 [Ursolic acid],0 (inactive)
2,CCOC(=O)[C@H](CCc1ccccc1)N[C@@H](C)C(=O)N1Cc2ccccc2C[C@H]1C(=O)O [quinapril],0 (inactive)
3,CC1(C)CCC(C)(C)c2cc(C3(c4ccc(C(=O)O)cc4)OCCO3)ccc21,0 (inactive)
4,CCCCCCCCCN1C[C@H](O)[C@@H](O)[C@H](O)[C@H]1CO [N-Nonyldeoxynojirimycin],0 (inactive)
5,CC(=O)O[C@H]1C[C@@H]2CC[C@@H]3[C@H](CC[C@@]4(C)[C@H]3C[C@H]([N+]3(C)CCCCC3)[C@@H]4OC(C)=O)[C@@]2(C)C[C@@H]1N1CCCCC1 [vecuronium],0 (inactive)
6,O=C(O)c1cc(/N=N/c2ccc(O)c(C(=O)O)c2)ccc1O [olsalazine],0 (inactive)
7,CCOC(=O)[C@H](CCc1ccccc1)N[C@H]1CCc2ccccc2N(CC(=O)O)C1=O [benazepril],0 (inactive)
8,O=C(c1ccccc1)c1ccc2n1CCC2C(=O)O (stereo not drawn) [ketorolac],0 (inactive)
9,CN1C(=O)CC[C@H]1c1cccnc1 [(-)-Cotinine],0 (inactive)
10,CN1C(=O)OC(C)(C)C1=O [trimethadione],0 (inactive)
11,CCC(=C(CC)c1ccc(O)cc1)c1ccc(O)cc1 (stereo in doubt) [diethylstilbestrol],0 (inactive)
12,CCOc1cc(CC(=O)N[C@@H](CC(C)C)c2ccccc2N2CCCCC2)ccc1C(=O)O [repaglinide],0 (inactive)
13,O=C(Cn1ccnc1[N+](=O)[O-])NCc1ccccc1 [benznidazole],0 (inactive)
14,CCCc1nn(C)c2c(=O)[nH]c(-c3cc(S(=O)(=O)N4CCN(C)CC4)ccc3OCC)nc12 [Sildenafil citrate],0 (inactive)
15,CCN(CC)CC(=O)Nc1c(C)cccc1C [lidocaine],0 (inactive)
16,COc1ccc([C@@H]2Sc3ccccc3N(CCN(C)C)C(=O)[C@@H]2OC(C)=O)cc1 [diltiazem],0 (inactive)
17,COc1ccc(CCN(C)CCCN2CCc3cc(OC)c(OC)cc3CC2=O)cc1OC [zatebradine],0 (inactive)
18,CC(C)NCC(O)c1ccc(O)c(O)c1 (stereo not drawn) [Isoproterenol hydrochloride],0 (inactive)
19,O=C(O)c1ccc(O)c2ncccc12,0 (inactive)
20,NCCCC[C@H](N[C@@H](CCc1ccccc1)C(=O)O)C(=O)N1CCC[C@H]1C(=O)O [lisinopril],0 (inactive)
21,C#C[C@]1(O)CC[C@H]2[C@@H]3CCc4cc(OC5CCCC5)ccc4[C@H]3CC[C@@]21C [quinestrol],0 (inactive)
22,O=C(NCc1ccccn1)Nc1nnc(-c2ccco2)o1,0 (inactive)
23,O=C1c2ccccc2C(Cc2ccncc2)(Cc2ccncc2)c2ccccc21,0 (inactive)
24,CCOC(=O)C(C)(C)Oc1ccc(Cl)cc1 [Clofibrate],0 (inactive)
25,CC(C)(Sc1ccc(CCN(CCCCC2CCCCC2)C(=O)NC2CCCCC2)cc1)C(=O)O,0 (inactive)
26,O=c1[nH]cnc2c1ncn2[C@H]1CC[C@@H](CO)O1 [Didanosine],0 (inactive)
27,CC(c1cc2ccccc2s1)N(O)C(N)=O (stereo not drawn) [zileuton],0 (inactive)
28,COc1ccc2[nH]c(S(=O)Cc3ncc(C)c(OC)c3C)nc2c1 (stereo not drawn) [omeprazole],0 (inactive)
